The text below walks through data of PubChem BioAssay AID1347417 (National Center for Advancing Translational Sciences (NCATS), 2020).

Molecules are shown by their SMILES. The campaign covered roughly 120,000 compounds. About 5,300 (4.4%) were called active. Another 22% or so got no clear call; they are omitted. What follows is part of a selection rich in actives, with near analogues and random picks from the rest. Unmarked numbers belong to inactive results. The call rests on the fitted dose curve; in most records, active means well fitted inhibition curve with a large enough effect; inconclusive means small, poorly fitted or top-dose-only effect; inactive means no such curve, though single readings can be large or run the other way.
Potency means the concentration at half of the fitted maximal effect.

The experiment can be described thus: qHTS Primary assay for Inhibitors of Plasmodium falciparum Dd2 growth in vitro. Further: nearly all actives have a fitted effect of over 65% in size.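 On activity, negative = inhibition: plate controls were DMSO vehicle for no effect and reference drug for full effect.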 The following applies: P. falciparum Dd2 growth, SYBR Green, 72 h; series mostly up to 28.9 µM; activity, negative = inhibition: at the top concentration. In outline:
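Infected erythrocytes (Dd2, 0.3% parasitemia, 2.5% hematocrit final) are added to compound in RPMI-1640/Albumax II medium, grown 72 h at 37C in low oxygen, then lysed with saponin/Triton-X containing SYBR Green and read by fluorescence.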
A general note: Quantitative high-throughput screening tests each substance at several concentrations.
In the case of `CN(C)C(=O)c1cccnc1N1CC2CC(C1)[C@H]1CCCC(=O)N1C2` (some centres undefined), the “activity, negative = inhibition” value was -8.74%.

Consider `CCCCNC(=O)C1CCN(C(=O)c2nnn3c2COC(c2ccc(C)cc2)C3)CC1` (centres undefined), for which the “activity, negative = inhibition” value is -5.53%.

For `CN(C)c1nc2c(c(=O)[nH]1)CCN(Cc1ccncc1)CC2`, the outcome is “inactive [at 5.79 µM]”.

As for `CCN1c2cc(C(=O)NCc3cccc(F)c3)ccc2C(=O)N2CCCCCC21` (centres undefined), the Potency was 3.55 µM (active).

As for `Cc1ccc(NC(=O)Cn2cccc2-c2nc(-c3ccc4c(c3)OCO4)no2)cc1Cl`, the “activity, negative = inhibition” value was 6.15%.

Regarding `CCOC(=O)c1[nH]ncc1CN1CCCC(Cc2ccc(F)cc2F)(C(=O)OCC)C1` (centres undefined), the “activity, negative = inhibition” value was -6.69%.

For the compound `Cc1nnc2n1CCC(NC(=O)c1cc(CN3CCOCC3)on1)CC2` (centres undefined), the “activity, negative = inhibition” value is 60%.

As to `Cc1c(CNC(=O)c2ccc3c(c2)[nH]c(=O)n3C2CCC(O)CC2)cnn1C` (centres undefined), the “activity, negative = inhibition” value was -14.8%.

Consider `O=C1CC(c2ccccc2)N(C(=O)CNC(=O)C2CCC2)CCCCCN1` (centres undefined), for which the “activity, negative = inhibition” value is 12.7%.

Consider `Cc1cc2nc(NC(=O)c3ccc(S(=O)(=O)N4CCOCC4)cc3)sc2cc1C`, for which the “activity, negative = inhibition” value was 0.325%.

As to `CN1C(=O)c2[nH]nc(-c3ccc(F)cc3)c2C1c1ccccn1` (centres undefined), the “activity, negative = inhibition” value is 18.1%.

On to `CCc1nc2c(c(-c3ccc(OC)cc3)n1)CCN(CC1CCCCC1)CC2`, for which the “activity, negative = inhibition” value was -26.7%.

With `O=C(N1CCCC1)N1CCCC(c2nnc3n2CCNC3)C1` (centres undefined), the “activity, negative = inhibition” value is 10.1%.

`Nc1nc2c(s1)C(c1ccccc1)CC(=O)N2` (centres undefined): the “activity, negative = inhibition” value was -11.5%.

On to `Cc1cccc(C(=O)N2C[C@@H](Oc3cccnc3)C[C@H]2C(=O)N2CCCC2)c1`, for which the “activity, negative = inhibition” value was -18.1%.

As for `COc1cccc(CC(=O)N2CCC(N3C(=O)CCC3C(=O)NCc3ccccc3)CC2)c1` (centres undefined), the compound was classed as inactive.

Take `COc1cccc([C@H]2CN(c3cc(C)nc(N)n3)[C@@H]3C4CCN(CC4)[C@H]23)c1`: the Potency is 11.2 µM (active).

`CC(NC(=O)c1noc(-c2ccc(F)cc2)n1)c1ccc(F)cc1` (centres undefined): the “outcome” value is “inactive; activator; fitted 0.8913 uM”.

`Oc1ccc(-c2nc(C3CC3)nc3c2CN(Cc2ccc(F)cc2)CC3)cc1`: the Potency is 5.62 µM (active).

Take `CCOc1ccc2c(n1)CCN(C(=O)c1ccccc1C)C2`: the “activity, negative = inhibition” value is 23.4%.

Regarding `CC(=O)N1CC2(CCN(C(=O)CCC(=O)O)CC2)Cc2ccccc21`, the “activity, negative = inhibition” value was -0.797%.

With `COc1cccc([S+](=O)([O-])N2CCC3(C2)C(=NC2CCCCC2)NC(=O)N3c2cccnc2)c1` (centres undefined), the “activity, negative = inhibition” value was -9.4%.

As to `Cc1ccc(C(=O)Nc2ccc3[nH]c(=O)c(=O)[nH]c3c2)cc1`, the “activity, negative = inhibition” value was -15.3%.

For the compound `COc1ccc(C2CC(=O)N(Cc3ccccc3C)c3c2c(C)nn3-c2nc(C)cc(C)n2)c(OC)c1` (centres undefined), the Potency was 10 µM (active).

As to `CCOC(=O)c1c(C)[nH]c(C)c1S(=O)(=O)N1CCC(C(=O)Nc2ccc(C)c(Cl)c2)CC1`, the “activity, negative = inhibition” value was 6.26%.

Consider `O=C(c1cnccn1)N1CC2CC(C1)[C@H]1CCCC(=O)N1C2` (some centres undefined), for which the “activity, negative = inhibition” value is -6.56%.

On to `O=C(c1ccccn1)N1CCC2(CC1)C(=O)Nc1ccccc12`, for which the “activity, negative = inhibition” value is 90.5%.

As to `CN1CC2(CCN(C(=O)c3n[nH]c(=O)c4ccccc34)CC2)CC1C(=O)N1CCOCC1` (centres undefined), the “activity, negative = inhibition” value is 13.6%.

Turning to `COc1ccc(-c2nc(CN3CCC(C(=O)NCc4ccccc4)CC3)c(C)o2)cc1OC`, the “activity, negative = inhibition” value was -4.44%.

For `CCc1cccc(NC(=O)CN2C(=O)NC(c3ccc(Cl)cc3)C3=C2COC3=O)c1` (centres undefined), the outcome was inactive.

Take `Cc1ccccc1OCCSc1nc2ccc(NC(=O)c3ccco3)cc2s1`: the Potency is 2.24 µM (active).

As for `COc1ccccc1Nc1c2c(nc3ccc(NC(=O)/C=C/c4cc(OC)c(OC)c(OC)c4)cc13)CCCC2`, the Potency is 3.98 µM (active).

`c1cc(CN2CCOC[C@H]2c2ncc(-c3ccncc3)[nH]2)ccn1`: the “activity, negative = inhibition” value is 21.5% [at 44.1 µM].

Turning to `COC(=O)C1=C(C)N=C2SC=C(CC(=O)NCCC(C)C)N2C1c1ccccc1Cl` (centres undefined), the “activity, negative = inhibition” value is -0.875%.

As for `Cc1ccc(NC(=O)N2CCC(OC3CCN(S(C)(=O)=O)CC3)CC2)cc1F`, the Potency is 0.447 µM (active).

As for `Cc1ccc(CN2CCC(CNC(=O)c3cnn(-c4ccccc4Cl)c3C3CCN(C(=O)OC(C)(C)C)CC3)CC2)cc1`, the Potency was 2.82 µM (active).

As to `O=C1NC(=NC2CCCCC2)C2(CCCN(S(=O)(=O)c3cccs3)C2)N1c1cc(F)cc(F)c1` (centres undefined), the “activity, negative = inhibition” value was -26.6%.

With `CCOCCOC1CCN(C(=O)Cc2cccc(OC)c2)CC1`, the “activity, negative = inhibition” value is 7.79%.

Take `Cc1cccc(NC(=O)CSc2nc(-c3ccco3)cc(C(F)(F)F)n2)c1C`: the “activity, negative = inhibition” value is 12.1%.

In the case of `COc1cc(CNCc2ccc(C)c(F)c2F)ccc1OCC(O)CN1CCC(O)CC1` (centres undefined), the result was inactive.

Turning to `COC[C@@H]1CN(Cc2cnn(C)c2C)C[C@H]1c1nc(C2CC2)no1`, the “activity, negative = inhibition” value is -16.5%.

For the compound `Cc1ccc(CN2CCc3nc(N4CCN(C)CC4)ncc3C2)cc1`, the call was inactive.

Turning to `N[C@H]1CCN2C(=O)c3cc(-c4ccc(F)cc4F)ccc3NC(=O)[C@H]12`, the “outcome” value is “inactive [at 44.1 µM]”.

In the case of `O=C(c1ccccc1F)N1CCCC2(C1)C(=NC1CCCCC1)NC(=O)N2c1cc(F)cc(F)c1` (centres undefined), the “activity, negative = inhibition” value was -4.93%.

As for `Cc1ccccc1CNC(=O)C1CCCN(C(=O)c2ccccc2)CCC(=O)NCC1` (centres undefined), the “activity, negative = inhibition” value is 0.165%.

As for `O=C(c1cccs1)N1CCCCCC1CN1CCCC1` (centres undefined), the Potency is 1.26 µM (active).

Consider `O=C(N[C@@H]1CN[C@H](CO)C1)c1ccncc1`, for which the “activity, negative = inhibition” value is 21.8%.

Turning to `COc1ccc(O[C@H]2COCCN(S(=O)(=O)c3c(C)noc3C)C2)cc1`, the “activity, negative = inhibition” value is -24.8% [at 44.1 µM].

For `Cc1cc(C)n(CC(=O)N2CC[C@@H]3CN(S(C)(=O)=O)[C@@H]3C2)n1`, the “activity, negative = inhibition” value was 25.9%.
